Experiment [1] is described as follows: yeast TOR pathway RPL19A-GFP modulators, primary screen, cell-based, S. cerevisiae, multiplex flow cytometry (AID 1862; in the data active means percent of DMSO control GFP below about 86%;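 further: lower values mimic rapamycin by blocking the RPL19A rise seen in DMSO cells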). The conditions noted are these: S. cerevisiae RPL19A-GFP strain, flow cytometry fluorescence, 3 h; at 10 µM; stronger effect = lower value. On the technique in general: Flow cytometry measures light scatter and fluorescence of single cells or particles in a stream.

Experiment [2] is described as follows: modulators of MEP2-GFP levels in yeast, primary screen, S. cerevisiae, multiplex flow cytometry (AID 1867;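 active means GFP response, as percent of the DMSO control, above the screen-wide mean plus 3 SD, about 139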;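 further: median GFP channel fluorescence of barcode-gated MEP2-GFP cells measured by flow cytometry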). The conditions noted are these: S. cerevisiae MEP2-GFP strain, 3 h, at 10 µM, stronger effect = higher value, 100% means same as DMSO wells.
The nature of experiment [3]: modulators of CIT2-GFP expression in yeast, primary screen, S. cerevisiae, GFP fusion, multiplex flow cytometry (AID 1870;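 active means percent response above a set limit, the screen-wide mean plus 3 SD, cut at about 130% in these data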;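 further: barcoded CIT2-GFP strain pooled with four other GFP strains with rapamycin as positive control; median GFP fluorescence per well over plate mean of DMSO wells so 100% = DMSO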). The conditions noted are these: 3 h, at 10 µM, stronger effect = higher value.
Experiment [4] in a line: modulators of LAP4-GFP expression in yeast, primary screen, S. cerevisiae, multiplex flow cytometry (AID 1873;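 active means GFP signal, as percent of the solvent control, above the screen mean plus 3 SD, about 149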). The conditions noted are these: 3 h, at 10 µM, stronger effect = higher value.
The nature of experiment [5]: modulators of AGP1-GFP expression in yeast TOR pathway, primary screen, cell-based, multiplex flow cytometry, S. cerevisiae (AID 1887;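 active means GFP signal above the screen-wide mean plus 3 SD, that is over about 124.5% of the solvent control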;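 further: AGP1-GFP fusion strain of S. cerevisiae within a five-strain barcoded multiplex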). The conditions noted are these: 3 h, at 10 µM, stronger effect = higher value.
The nature of experiment [6]: inhibitors of CD8+ T cell-vesicle binding, pilot screen, LFA-1/ICAM-1 modulator project, MLPCN validation set, flow cytometry (AID 2523;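 active means response below a set limit, under 55% cells CD8-positive and vesicle-bound, and CD8 cells' 90th-percentile brightness under 279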;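 on vesicle binding response: mean PE anti-B7-1 fluorescence of CD8+ cells relative to row control; 100% = QL9-loaded vesicles with DMSO vehicle in the same plate row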). The conditions noted are these: 2C mouse CD8+ T cells, at 7 µM, stronger effect = lower value; double positive events: measured here: CD8+/vesicle+ event percentage.
Experiment [7] deals with Integrin beta-1 (Homo sapiens) + Integrin alpha-4 (Homo sapiens) (UniProt P13612+P05556). As to the kind of experiment: inhibition of HUTS-21 binding to VLA-4, pilot screen, VLA-4 allosteric modulator project, U937 cells, HUTS-21 mAb, flow cytometry, validation set (AID 2674;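 active means inhibition above 50%, about 3 SD of the validation set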;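 further: antibody binding induced by the VLA-4 ligand LDV present at three times its Kd; 0% = LDV ligand with antibody and no compound and 100% = antibody without LDV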). The conditions noted are these: HUTS-21 LIBS mAb binding, at 6.7 µM, stronger effect = higher value, binding induced by LDV ligand.
Chain of Integrin beta-1 (Homo sapiens) + Integrin alpha-4 (Homo sapiens) (P05556 whole entry, looked up): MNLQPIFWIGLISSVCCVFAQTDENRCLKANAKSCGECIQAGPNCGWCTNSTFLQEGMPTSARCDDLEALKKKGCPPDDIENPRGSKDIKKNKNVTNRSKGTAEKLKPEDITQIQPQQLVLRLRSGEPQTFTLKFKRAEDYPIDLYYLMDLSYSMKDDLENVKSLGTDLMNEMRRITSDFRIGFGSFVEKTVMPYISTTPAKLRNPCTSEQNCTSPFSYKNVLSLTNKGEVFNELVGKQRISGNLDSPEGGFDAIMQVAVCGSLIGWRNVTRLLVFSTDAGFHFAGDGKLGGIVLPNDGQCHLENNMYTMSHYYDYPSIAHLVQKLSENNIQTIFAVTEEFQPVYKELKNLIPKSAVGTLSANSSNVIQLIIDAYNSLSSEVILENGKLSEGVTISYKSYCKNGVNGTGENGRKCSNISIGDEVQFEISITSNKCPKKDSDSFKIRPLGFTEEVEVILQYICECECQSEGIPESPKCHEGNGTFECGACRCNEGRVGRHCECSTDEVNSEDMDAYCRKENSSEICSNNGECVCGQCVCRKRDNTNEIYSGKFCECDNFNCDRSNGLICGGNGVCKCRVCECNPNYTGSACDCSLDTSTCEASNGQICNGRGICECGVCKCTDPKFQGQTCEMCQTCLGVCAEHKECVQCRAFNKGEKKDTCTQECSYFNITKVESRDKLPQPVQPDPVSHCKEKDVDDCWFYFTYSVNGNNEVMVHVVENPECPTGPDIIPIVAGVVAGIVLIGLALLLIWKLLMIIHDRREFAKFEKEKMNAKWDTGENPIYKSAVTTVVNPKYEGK
Chain of Integrin beta-1 (Homo sapiens) + Integrin alpha-4 (Homo sapiens) (P13612 whole entry, looked up): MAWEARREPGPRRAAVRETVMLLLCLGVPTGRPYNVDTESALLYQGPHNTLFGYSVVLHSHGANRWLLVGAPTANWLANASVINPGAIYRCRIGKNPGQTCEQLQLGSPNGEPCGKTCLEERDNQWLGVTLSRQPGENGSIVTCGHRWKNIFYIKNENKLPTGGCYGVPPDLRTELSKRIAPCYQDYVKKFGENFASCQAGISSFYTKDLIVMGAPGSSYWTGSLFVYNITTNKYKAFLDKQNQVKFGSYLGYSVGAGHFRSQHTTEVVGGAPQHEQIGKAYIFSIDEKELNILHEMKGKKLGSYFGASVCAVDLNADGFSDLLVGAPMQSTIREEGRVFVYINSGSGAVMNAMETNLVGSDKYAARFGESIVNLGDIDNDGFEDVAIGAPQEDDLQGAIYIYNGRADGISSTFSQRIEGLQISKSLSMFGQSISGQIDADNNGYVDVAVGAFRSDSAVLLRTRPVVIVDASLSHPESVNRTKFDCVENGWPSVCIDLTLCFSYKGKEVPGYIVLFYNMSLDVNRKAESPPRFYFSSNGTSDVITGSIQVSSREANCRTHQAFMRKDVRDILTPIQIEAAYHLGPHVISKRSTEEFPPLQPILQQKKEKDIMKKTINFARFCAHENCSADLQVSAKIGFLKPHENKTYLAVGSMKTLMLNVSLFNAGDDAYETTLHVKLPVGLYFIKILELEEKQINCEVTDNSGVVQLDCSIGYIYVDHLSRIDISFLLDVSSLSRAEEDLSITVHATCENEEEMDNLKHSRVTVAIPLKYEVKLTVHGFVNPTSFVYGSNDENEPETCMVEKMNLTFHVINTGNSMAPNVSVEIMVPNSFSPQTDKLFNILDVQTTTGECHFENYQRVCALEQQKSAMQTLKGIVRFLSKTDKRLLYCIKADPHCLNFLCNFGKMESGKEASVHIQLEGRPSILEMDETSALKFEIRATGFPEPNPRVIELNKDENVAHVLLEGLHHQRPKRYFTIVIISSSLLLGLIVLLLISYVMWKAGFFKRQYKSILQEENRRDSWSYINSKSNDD

A short description of experiment [8]: superoxide lowering in aged yeast cells, pilot screen, validation compound set (AID 2706;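 active means superoxide response below 65% of plate, a cut near 3 SD across the whole screen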;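 further: yeast exposed to compound for one week at 30 degrees C before staining; 100% = mean of all compound wells on the same plate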). The conditions noted are these: S. cerevisiae aging, superoxide DHE fluorescence; at 10 µM; stronger effect = lower value.
For experiment [9], the target named is Beta-adrenergic receptor kinase 1 (Homo sapiens) (UniProt P25098). As to the kind of experiment: GRK2 binders displacing RNA aptamer, biochemical, validation, human GRK2, bead flow cytometry (AID 488806;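 active means aptamer binding inhibition above 30%, about 3 SD of noise from non-fluorescent compounds; inactive means inhibition at or below 30%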). The conditions noted are these: bead-bound GRK2, FAM-aptamer displacement, at 10 µM, stronger effect = higher value.
Chain of Beta-adrenergic receptor kinase 1 (Homo sapiens) (P25098 whole entry, looked up): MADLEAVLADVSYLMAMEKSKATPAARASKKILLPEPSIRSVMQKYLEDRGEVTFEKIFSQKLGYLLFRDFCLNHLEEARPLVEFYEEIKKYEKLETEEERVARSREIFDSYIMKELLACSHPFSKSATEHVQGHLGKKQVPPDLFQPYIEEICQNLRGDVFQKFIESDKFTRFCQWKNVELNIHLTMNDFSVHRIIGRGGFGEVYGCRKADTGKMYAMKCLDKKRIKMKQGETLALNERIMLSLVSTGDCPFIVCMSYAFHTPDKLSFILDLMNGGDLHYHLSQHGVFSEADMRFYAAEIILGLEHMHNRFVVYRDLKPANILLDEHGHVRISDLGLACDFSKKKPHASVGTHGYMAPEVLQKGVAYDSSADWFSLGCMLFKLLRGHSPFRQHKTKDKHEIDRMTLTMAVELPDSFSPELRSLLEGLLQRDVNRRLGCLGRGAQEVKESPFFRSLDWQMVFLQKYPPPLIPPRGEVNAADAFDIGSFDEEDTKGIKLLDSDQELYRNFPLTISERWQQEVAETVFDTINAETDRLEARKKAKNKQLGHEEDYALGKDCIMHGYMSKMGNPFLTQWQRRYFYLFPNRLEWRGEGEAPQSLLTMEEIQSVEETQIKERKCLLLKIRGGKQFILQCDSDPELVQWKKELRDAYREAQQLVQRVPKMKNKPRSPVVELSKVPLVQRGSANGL
The target in experiment [10] is Beta-2 adrenergic receptor (Homo sapiens) (UniProt P07550). As to the kind of experiment: beta2AR agonists driving receptor internalization, pilot screen, cell-based, FAP fluorogen, flow cytometry, validation set (AID 504459;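 active means percent response above 42, roughly 3 SD of non-fluorescent test compounds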;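 further: agonist-driven loss of surface beta2AR via internalization measured by FAP dye flow cytometry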). The conditions noted are these: Am2.2-beta2AR cells, FAP surface receptor flow cytometry; at 10 µM; stronger effect = higher value.
Chain of Beta-2 adrenergic receptor (Homo sapiens) (P07550 whole entry, looked up): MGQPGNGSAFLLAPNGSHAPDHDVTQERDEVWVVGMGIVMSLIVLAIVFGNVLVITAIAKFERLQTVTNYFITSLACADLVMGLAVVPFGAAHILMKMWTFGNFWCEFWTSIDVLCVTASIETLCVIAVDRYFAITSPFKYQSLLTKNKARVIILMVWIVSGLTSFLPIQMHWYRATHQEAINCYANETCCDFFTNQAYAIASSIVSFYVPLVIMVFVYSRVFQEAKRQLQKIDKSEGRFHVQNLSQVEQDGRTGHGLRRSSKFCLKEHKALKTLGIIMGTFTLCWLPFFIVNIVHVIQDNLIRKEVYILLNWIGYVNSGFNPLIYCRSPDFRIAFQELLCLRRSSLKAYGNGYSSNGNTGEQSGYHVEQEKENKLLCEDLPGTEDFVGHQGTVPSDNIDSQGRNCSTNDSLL
For experiment [11], the target named is AP-2 complex subunit beta (Homo sapiens) (UniProt P63010). As to the kind of experiment: inhibitors of arrestin peptide binding to AP2, pilot screen, biochemical, validation set, GST-AP2 beads, flow cytometry (AID 504541;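 active means inhibition above 54%, about 3 SD of non-fluorescent compounds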;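 further: AP2 carries R879A mutation and is captured from E. coli lysate; bead-bound FITC arrestin peptide fluorescence measuring arrestin peptide binding to AP2; 0% = DMSO wells and 100% = excess unlabeled arrestin peptide control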). The conditions noted are these: FITC arrestin peptide, at 10 µM, stronger effect = higher value, AP2 beta2 appendage fragment, R879A mutant.
Chain of AP-2 complex subunit beta (Homo sapiens) (P63010 whole entry, looked up, the tested form may be a part, one chain of several): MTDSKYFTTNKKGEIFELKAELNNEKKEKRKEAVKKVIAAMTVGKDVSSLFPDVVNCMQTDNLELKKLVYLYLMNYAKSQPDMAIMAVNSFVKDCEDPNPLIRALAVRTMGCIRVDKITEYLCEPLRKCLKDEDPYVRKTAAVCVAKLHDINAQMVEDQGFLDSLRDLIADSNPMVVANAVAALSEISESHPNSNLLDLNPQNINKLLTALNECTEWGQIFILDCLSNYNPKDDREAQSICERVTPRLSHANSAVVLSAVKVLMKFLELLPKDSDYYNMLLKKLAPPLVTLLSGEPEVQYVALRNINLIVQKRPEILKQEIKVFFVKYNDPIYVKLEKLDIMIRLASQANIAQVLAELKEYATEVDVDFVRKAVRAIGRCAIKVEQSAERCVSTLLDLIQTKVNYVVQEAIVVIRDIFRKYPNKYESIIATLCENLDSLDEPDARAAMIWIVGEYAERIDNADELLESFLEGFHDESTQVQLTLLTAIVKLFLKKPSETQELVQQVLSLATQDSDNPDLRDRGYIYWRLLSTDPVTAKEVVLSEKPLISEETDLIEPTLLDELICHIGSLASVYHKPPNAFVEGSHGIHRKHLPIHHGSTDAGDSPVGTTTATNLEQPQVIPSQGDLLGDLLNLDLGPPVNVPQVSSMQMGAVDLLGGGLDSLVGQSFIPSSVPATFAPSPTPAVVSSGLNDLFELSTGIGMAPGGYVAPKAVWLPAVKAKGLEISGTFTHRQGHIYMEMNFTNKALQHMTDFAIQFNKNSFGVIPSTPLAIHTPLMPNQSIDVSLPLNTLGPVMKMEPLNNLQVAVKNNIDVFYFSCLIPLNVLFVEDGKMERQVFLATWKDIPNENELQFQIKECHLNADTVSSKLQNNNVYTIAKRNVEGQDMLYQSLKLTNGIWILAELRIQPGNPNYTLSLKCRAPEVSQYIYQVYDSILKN
Experiment [12] in a line: yeast V-ATPase proton transport modulators, S. cerevisiae, pHLuorin, HTS validation (AID 504600; in the data active means response above about 15%;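 further: plate controls were DMSO for no effect and reference compound for full effect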). The conditions noted are these: S. cerevisiae pHLuorin cytosolic pH, at 10 µM, stronger effect = higher value.
Experiment [13] concerns anti-desmoglein-3 scFv antibody binding to human DSG3. In words: inhibitors of anti-DSG3 scFv binding to DSG3, pilot screen, biochemical, validation compound set, bead-based, flow cytometry (AID 588368).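 Further: signal is the median channel fluorescence of bead-bound GFP antibody.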 The conditions noted are these: Protein G beads, DSG3-Fc, scFv-GFP binding, at 10 µM, stronger effect = lower value.
Experiment [14] in a line: inhibitors of fungal efflux pumps CDR1, CDR2, MDR1, pilot screen, validation compound set, multiplex, phenotypic (AID 588506;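 active means efflux inhibition above 0.42, the validation set average plus 4 SD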;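 further: Nile Red retained in cells so higher fluorescence means more efflux inhibition; 0 = negative control wells and 1 = enniatin B 25 µM full block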). The conditions noted are these: S. cerevisiae pump-expressing triplex, Nile Red efflux flow cytometry; at 10 µM; stronger effect = higher value; the pumps come from Candida albicans.
The target of experiment [15] is ATP-binding cassette sub-family B member 6 (Homo sapiens) (UniProt Q9NP58). In words: ABCB6 transporter inhibitors, pilot screen, K562-ABCB6 cells, flow cytometry, validation set (AID 588550;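 active means inhibition above the screen-wide mean plus 3 SD, about 51%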;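 further: 0% = DMSO wells and 100% = benzethonium chloride 70 µM positive control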). The conditions noted are these: K562-ABCB6 porphyrin accumulation, 1 h, at 10 µM, stronger effect = higher value.
Chain of ATP-binding cassette sub-family B member 6 (Homo sapiens) (Q9NP58 whole entry, looked up): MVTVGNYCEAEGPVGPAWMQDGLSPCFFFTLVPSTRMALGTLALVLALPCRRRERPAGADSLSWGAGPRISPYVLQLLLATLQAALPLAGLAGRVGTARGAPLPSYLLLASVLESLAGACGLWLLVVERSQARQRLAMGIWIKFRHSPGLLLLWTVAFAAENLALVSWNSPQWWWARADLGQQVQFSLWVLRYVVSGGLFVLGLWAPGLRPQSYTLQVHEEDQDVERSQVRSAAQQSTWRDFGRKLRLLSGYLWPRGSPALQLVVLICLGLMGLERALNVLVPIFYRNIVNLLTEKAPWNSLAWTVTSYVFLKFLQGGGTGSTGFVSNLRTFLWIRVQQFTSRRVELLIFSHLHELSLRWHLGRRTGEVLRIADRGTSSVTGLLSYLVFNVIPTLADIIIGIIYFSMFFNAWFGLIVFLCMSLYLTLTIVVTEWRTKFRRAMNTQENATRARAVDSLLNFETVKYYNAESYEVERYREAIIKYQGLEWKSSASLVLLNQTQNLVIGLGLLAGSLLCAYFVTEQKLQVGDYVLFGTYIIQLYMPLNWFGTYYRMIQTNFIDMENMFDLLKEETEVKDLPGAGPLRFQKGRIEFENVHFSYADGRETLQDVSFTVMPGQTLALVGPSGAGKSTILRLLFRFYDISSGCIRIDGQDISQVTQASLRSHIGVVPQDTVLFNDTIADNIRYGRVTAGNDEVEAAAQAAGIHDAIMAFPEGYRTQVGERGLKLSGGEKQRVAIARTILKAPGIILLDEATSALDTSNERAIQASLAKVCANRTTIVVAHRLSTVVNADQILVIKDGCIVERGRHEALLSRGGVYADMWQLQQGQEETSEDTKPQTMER
Experiment [16] in a line: promoters of myeloid differentiation in arrested cells, primary screen, cell-based, GFP/MAC1 double positive, flow cytometry, validation set (AID 588685;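 active means differentiation response of at least 50%, scaled between solvent and reference control, from cells with both markers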;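 further: compound exposure lasts four days before antibody staining and flow analysis; 0% = DMSO wells and 100% = 5 µM fulvestrant positive control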). The conditions noted are these: ER-HoxA9 marrow cells, stronger effect = higher value, normalized: vehicle 0, fulvestrant 100.

Four compounds from PubChem BioAssay can be followed below.

The structures appear in SMILES notation. Inconclusive results are not listed. Activity calls are given as the source filed them.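 How the source made its calls, unless noted: active means binding below the plate cutoff, the plate median minus 3 SD, with a reading above zero; inconclusive means below the plate cutoff but reading exactly zero; inactive means the rest.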

What is called inhibition is the drop in the measured response relative to a control, in per cent.

Turning to `COc1ccccc1NC(=O)Cn1c(C)cc(=O)c2cccc(OC)c21`, the percent of DMSO control GFP in experiment [1] is 102% (inactive). The GFP response vs DMSO in experiment [2] is 108% (inactive); in experiment [4], 90.2% (inactive). In addition, the percent response of DMSO control in experiment [3] was 100% (inactive). For the same compound, the GFP response, % of DMSO in experiment [5] was 99.9% (inactive). In addition, the double positive events in experiment [6] stood at 60.7%. For the same compound, the vesicle binding response in experiment [6] was 79.1% (inactive). Also, the inhibition in experiment [7] is -11.8% (inactive); in experiment [11], -11.8% (inactive); in [15] it was 6% (inactive). Besides, in [8], the superoxide response (% of plate) was 105% (inactive). Moreover, the aptamer binding inhibition in [9] is 4% (inactive). The values for the response in [10] and in [12] were 11.6% (inactive) and 0.11% (inactive), respectively. Besides, the binding (% of control) in [13] was 103% (inactive). Besides, the efflux inhibition (fraction of control) in experiment [14] is 0.58 (active). The differentiation response in experiment [16] was -5.68% (inactive).

Regarding `CCc1cc(=O)oc2cc(OCc3nn[nH]n3)ccc12`, the percent of DMSO control GFP in experiment [1] is 102% (inactive). The GFP response vs DMSO in experiment [2] is 100% (inactive); in experiment [4], 96% (inactive). Further, in experiment [3], the percent response of DMSO control was 96.6% (inactive). Besides, the GFP response, % of DMSO in experiment [5] is 100% (inactive). The double positive events in experiment [6] turned out to be 65.5%. In experiment [6], the vesicle binding response is 174% (inactive). In addition, the inhibition in [7] is -10.8% (inactive); in experiment [11], 9.23% (inactive); in experiment [15], 14% (inactive). In addition, the superoxide response (% of plate) in experiment [8] was 106% (inactive). Also, the aptamer binding inhibition in experiment [9] was 5% (inactive). Besides, the response was -3.63% (inactive) in experiment [10] and -0.49% (inactive) in [12]. For the same compound, the binding (% of control) in experiment [13] was 103% (inactive). Further, the efflux inhibition (fraction of control) in experiment [14] is 0.02 (inactive). Moreover, the differentiation response in experiment [16] is 0.24% (inactive).

On to `Cc1ccc2c(c1)C1OCCC1C1N2C(=O)C2C(C(=O)O)C3C=CC21O3` (stereo not drawn), for which the percent of DMSO control GFP in experiment [1] is 104% (inactive). For the same compound, the GFP response vs DMSO in experiment [2] was 107% (inactive); in experiment [4], 106% (inactive). For the same compound, the percent response of DMSO control in experiment [3] is 110% (inactive). The GFP response, % of DMSO in experiment [5] is 107% (inactive). The compound also yielded a double positive events in [6] of 62.2%. The vesicle binding response in experiment [6] is 207% (inactive). Moreover, the figures for the inhibition in experiment [7], in experiment [11] and in experiment [15] were 11% (inactive), 41.7% (inactive) and 11% (inactive), respectively. Also, the superoxide response (% of plate) in experiment [8] was 106% (inactive). The aptamer binding inhibition in [9] is 11% (inactive). For the same compound, the response was 0.35% (inactive) in experiment [10] and 3.53% (inactive) in experiment [12]. Moreover, in experiment [13], the binding (% of control) was 101% (inactive). The efflux inhibition (fraction of control) in [14] is -0.32 (inactive). Moreover, the differentiation response in experiment [16] is -13.3% (inactive).

`COc1cc(C(=O)NCCCCCC(=O)O)cc(OC)c1OC`: in experiment [1], the percent of DMSO control GFP is 104% (inactive). The GFP response vs DMSO in [2] was 105% (inactive); in [4] it was 103% (inactive). Besides, the percent response of DMSO control in experiment [3] is 102% (inactive). The GFP response, % of DMSO in [5] was 108% (inactive). The double positive events in [6] is 65.5%. Also, the vesicle binding response in [6] was 199% (inactive). The inhibition in experiment [7] is 5.61% (inactive); in [11], -5.4% (inactive); in experiment [15], 1% (inactive). Further, the superoxide response (% of plate) in experiment [8] was 100% (inactive). The aptamer binding inhibition in experiment [9] is 2% (inactive). The response was 11.2% (inactive) in experiment [10] and 1.93% (inactive) in experiment [12]. Moreover, the binding (% of control) in [13] is 101% (inactive). In addition, the efflux inhibition (fraction of control) in experiment [14] was -0.23 (inactive). For the same compound, in [16], the differentiation response is -19.2% (inactive).
